Shown are actives, neighbours in structure and some others; about 18% of the full set was active somewhere.
CtBP-E1A blk: CtBP/E1A binding inhibition; AlphaScreen GST-E1A/His-CtBP binding, 1536-well; stronger effect = lower value; activity change, % (test concentration not listed); 340,000 tested, 0.49% active; in the data active = activity change below about -65%; inconclusive = mostly about -30% to -63%
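GST-E1A and His-tagged CtBP (125 nM each as 5X stock) were preincubated with pin-transferred compound for 2 h at 37 °C in the dark, then glutathione donor and nickel acceptor beads were added for 1 h before AlphaScreen reading.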
TDP1 inh: TDP1 (human) enzyme inhibition; Q9NUW8; recombinant TDP1, AlphaScreen DNA substrate cleavage; Potency, µM (series often up to 130 µM), usual class: inhibitors; 350,000 tested, 0.28% active; also: nearly all actives have a fitted effect of over 40% in size
Target sequence (Q9NUW8 whole entry, looked up): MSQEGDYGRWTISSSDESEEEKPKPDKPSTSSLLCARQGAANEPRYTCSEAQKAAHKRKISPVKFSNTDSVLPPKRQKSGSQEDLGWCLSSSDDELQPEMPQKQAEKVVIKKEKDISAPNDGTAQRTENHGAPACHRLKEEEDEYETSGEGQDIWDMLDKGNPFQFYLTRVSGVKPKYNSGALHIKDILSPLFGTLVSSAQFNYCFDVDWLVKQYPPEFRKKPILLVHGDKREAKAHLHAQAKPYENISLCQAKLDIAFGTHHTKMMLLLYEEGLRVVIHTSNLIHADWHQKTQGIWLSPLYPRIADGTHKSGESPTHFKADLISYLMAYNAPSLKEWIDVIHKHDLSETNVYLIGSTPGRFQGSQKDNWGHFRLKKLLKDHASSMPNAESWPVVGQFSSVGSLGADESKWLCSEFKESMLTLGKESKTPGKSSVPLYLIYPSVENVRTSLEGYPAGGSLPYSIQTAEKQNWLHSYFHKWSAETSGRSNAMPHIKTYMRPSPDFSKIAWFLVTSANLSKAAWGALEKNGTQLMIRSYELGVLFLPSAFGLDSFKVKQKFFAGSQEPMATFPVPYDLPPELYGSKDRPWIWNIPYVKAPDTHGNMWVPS
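Recombinant E. coli-expressed Tdp1 (1 nM) preincubated with compound 15 min at RT, then 5'-biotin/3'-phosphotyrosine-FITC DNA substrate (15 nM) added for 5 min. AlphaScreen beads (10 ug/ml) added, 10 min RT; tyrosine-FITC cleavage read as signal loss.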
TDP1 cell noCPT: qHTS for Inhibitors of human tyrosyl-DNA phosphodiesterase 1 (TDP1): qHTS in cells in absence of CPT; DT40 Tdp1-/- hTDP1 cells, no CPT, ATP luminescence, 48 h; AID 686978, 2013; 420,000 tested, 15% active; Potency, µM (top dose mostly 46.2 µM), hits mostly inhibitors; also: nearly all actives have a fitted effect of over 55% in size
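Cells were dispensed at 400 per well, compounds added by pin tool, plates incubated ≥48 hr at 37 °C, then CellTiter-Glo added for 30 min at room temperature before luminescence reading. Line: DT40 Tdp1-/- complemented with hTDP1; camptothecin omitted.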
Six1-Eya2 inh: Six1/Eya2 interaction inhibition. 360,000 tested, 0.56% active. activity change, % (no concentration beside the values). AlphaScreen GST-Six1/His-Eya2 binding, biochemical; stronger effect = lower value. Q15475+O00167. AID 651725; in the data active = activity change below about -65%; inconclusive = mostly about -30% to -63%
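GST-Six1 + His-Eya2 (5X stock: 250/500 nM); Tris pH 8.0, 300 mM NaCl, 0.05% BSA, 0.02% Tween 20; GSH donor/Ni acceptor beads; 1 h 37 °C dark; AlphaScreen readout.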
IL1B secr inh: blocks inflammasome-driven IL-1 beta release. THP-1 LPS/ATP IL-1B secretion, AlphaLISA, 16 h; stronger effect = lower value. activity change, % at 57.5 µM. 360,000 tested, 4.7% active. AID 743279; in the data active = activity change below about -50%; inconclusive = mostly about -30% to -49%
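Secreted IL-1B measured by AlphaLISA bead assay after 16 h compound exposure of THP-1 cells; compounds (final up to 57.5 uM) added 1 h before LPS (250 ng/mL) and ATP (1.25 mM) stimulation; lower signal means less secretion.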
TDP1 cell CPT: growth inhibition of DT40 Tdp1-/-;hTDP1 cells with camptothecin (screen for TDP1 inhibitors); chicken DT40 Tdp1-/-;hTDP1 cells + 20 nM CPT, ATP luminescence, 48 h; Potency, µM (doses to about 46.2 µM), hits mostly inhibitors; 420,000 tested, 12% active; also: nearly all actives have a fitted effect of over 55% in size
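Cell growth measured by CellTiter-Glo luminescence after a minimum 48 h, 37 C compound exposure with 20 nM CPT in Tdp1-knockout DT40 cells stably expressing hTDP1, seeded 400/well; qHTS titration format.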
Hits are given with their value; . = inactive; ? = inconclusive; / = no result given. Unless noted, calls follow the shape of the dose curve; as a rule, active = well fitted curve in the direction sought with a large enough effect; inconclusive = small, poorly fitted or top-dose-only effect, or another doubt; inactive = no such curve, though single readings can be large; an effect the other way counts as inactive or inconclusive.

SMILES | CtBP-E1A blk | TDP1 inh | TDP1 cell noCPT | Six1-Eya2 inh | IL1B secr inh | TDP1 cell CPT
CCCSc1nnc(-c2cccc(S(=O)(=O)N(C)C)c2)n1-c1cc(OC)ccc1OC | . | . | 11µM | . | . | 11µM
CNc1nc(Nc2ccc([N+](=O)[O-])cc2)nc(OCC(F)(F)F)n1 | . | / | . | . | . | .
Clc1ccc(-c2nc(N3CCOCC3)nc3ccccc23)cc1 | . | / | ? | . | . | ?
O=C(c1ccc(F)cc1)C1CCN(C(=S)Nc2ccccc2Cl)CC1 | . | . | . | . | . | .
COc1ccc(CCNC(=O)Cn2c(=O)n(-c3ccc(C)c(C)c3)c(=O)c3c(C)c(C)sc32)cc1OC | / | . | . | / | / | .
c1ccc(C2NCCc3ccccc32)cc1 (stereo unspecified) | . | . | 25.9µM | . | . | ?
CCCn1ccc2c(OCC(=O)Nc3ccccc3OCC)cccc2c1=O | / | . | 11.6µM | / | / | 20.6µM
O=C(c1[nH]c(C(F)(F)F)nc1-c1ccccc1)N1CCC(C(O)(c2ccccc2)c2ccccc2)CC1 | . | / | ? | . | . | .
CC(=O)NC(c1ccc(F)c(F)c1)c1nc(-c2cccc(C(=O)O)c2)cs1 (stereo unspecified) | . | / | . | . | . | .
Cc1ccc(-n2ccnc(NCc3ccccc3)c2=O)cc1C | / | . | ? | / | / | ?
COc1ccc(OC)c(CN2CCC(C(=O)N3CCN(c4ccccc4F)CC3)CC2)c1 | . | . | . | . | . | .
CC(=O)Nc1cccc(-c2csc(C(NC(C)=O)c3ccc(F)c(F)c3)n2)c1 (stereo unspecified) | . | / | . | . | . | .
COC(=O)c1ccccc1C(=O)N(c1ccccc1)c1ccccc1 | . | / | 15µM | . | . | 6.5µM
COc1ccccc1Cc1nc2ccccc2nc1SCC(=O)N1CCN(c2ccccc2)CC1 | / | . | 23µM | / | / | 21µM
CCOC(=O)c1scc(-c2ccc(C)cc2)c1S(=O)(=O)Nc1ccc(F)c(F)c1 | / | . | ? | / | / | .
Cc1ccccc1NC(=O)Cc1ccccc1 | . | . | . | . | . | .
CCn1ccc2c(OCC(=O)NCc3ccccc3)cccc2c1=O | / | . | ? | / | / | .
Cn1cc(CNCc2ccc(-n3cccn3)cc2)c(-c2ccccc2F)n1 | . | . | 20.6µM | . | . | ?
CN(C)S(=O)(=O)c1ccc2c(c1)/C(=C/c1cc3c([nH]1)CCCC3)C(=O)N2 | . | . | 3.26µM | . | . | 4.61µM
COc1cc(NC(=S)NC(C)(C)C)c(OC)cc1Cl | . | . | . | . | . | ?
CC1(C)Cc2c(c(-c3ccco3)nc3sc4c(NCC5CCCO5)ncnc4c23)CO1 (stereo unspecified) | . | . | 20.6µM | . | . | 18.4µM
N#CCSc1nnc(C2CCCCC2)n1Cc1ccccc1 | . | . | . | . | . | 10µM
O=C(Nc1ccc(O)c2c(=O)cc(-c3cccc(Cl)c3)oc12)c1ccccc1Cl | / | / | 20.6µM | . | . | ?
Cc1ccc(S(=O)(=O)N2CCOCC2)cc1NC(=O)CN1CCN(c2ccc(O)cc2)CC1 | . | . | 26µM | . | . | ?
COc1ccc(-c2nn(-c3ccccc3)cc2CNCc2cccnc2)c(F)c1 | . | . | . | . | . | ?
COc1ccc(NC(=O)CC2C(=O)N(c3ccc(Cl)cc3)C(=S)N2CCc2ccccn2)cc1 (stereo unspecified) | . | . | ? | . | . | 25.9µM
COc1ccccc1N1CCN(C(=O)c2ccc3c(c2)N(Cc2ccccc2)C(=O)c2ccccc2S3(=O)=O)CC1 | / | . | 12µM | / | / | ?

Compound activity (PubChem BioAssay)
